Bioassay records as filed in PubChem BioAssay.
KDM5B inh: inhibitors of human KDM5B histone demethylase. Q9UGL1. KDM5B demethylase, FDH-coupled NADH fluorescence (FDH is formaldehyde dehydrogenase). Potency, µM (titrated, usually from 57.7 µM), most hits filed as inhibitors. actives 2.6% (n = 220,000). AID 1347165; also: potency is read from the fitted curve at half-maximal effect; 0% is about no effect; nearly all actives have a fitted effect of over 70% in size
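Coupled FDH/NAD⁺ fluorescence readout. KDM5BΔAP 200 nM final; compound titration, 10 min RT preincubation; substrate mix 12.5 µM H3K4me3, 25 µM 2-OG, 50 µM Fe(II), 100 µM ascorbate, 0.25 mM NAD⁺, 0.25 U/mL FDH; ΔRFU over 30 min.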
SNCA expr inh: inhibitors of alpha-synuclein (SNCA) gene expression | HEK-293 SNCA-luciferase knock-in, luminescence, 24 h | Potency, µM (titrated, usually from 57.2 µM), for inactives: top-dose activity change, negative = inhibition, usual class: inhibitors | actives 0.17% (n = 140,000) | AID 1671194;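 also: potency is read from the fitted curve at half-maximal effect; plate controls were DMSO cells for no effect and cell-free wells for full effect; nearly all actives have a fitted effect of over 45% in size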
IP6K1 inhibitor: inhibitors of human IP6K1. Q92551. AID 1645851. IP6K1 kinase, ADP-Glo luminescence, 2 h; hits give low values. activity change, % (series mostly up to about 58 µM). actives 0.81% (n = 140,000); in the data active = activity change below about -25%; also: % is scaled to controls: 0 for no effect and ±100 for the full control effect
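ADP-Glo luminescence measures ADP made by human IP6K1 during a 2 h RT reaction with ATP/IP6 (mix at 1.3 mM/130 uM); top library doses 57.5 and 19.1 uM final.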
SNCA viab count: reduces viability of HEK-293 SNCA reporter cells; HEK-293-SNCA-luc viability, GF-AFC fluorescence, 24 h; Potency, µM (titrated, usually from 57.1 µM), without a hit: at the highest dose activity change, negative = cytotoxicity, most hits filed as cytotoxic; actives 0.12% (n = 150,000); AID 1671193;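 also: potency is read from the fitted curve at half-maximal effect; 0% = DMSO-treated cells and -100% = medium-only wells without cells; nearly all actives have a fitted effect of over 30% in size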
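HEK-293-SNCA-luc cells (1500/well) plated 24 h, then exposed 24 h to a dilution series; GF-AFC added 30 min at 37C, fluorescence 405/540 nm; normalised to medium-only and DMSO wells, Hill fit.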
* = called active by the depositor; i = inactive; ? = inconclusive; · = no result given; [ ] = dose if it differs, or a comment. An excerpt weighted towards active compounds, which were near 3% of everything screened. Unless noted, calls follow the shape of the dose curve; as a rule, active = well fitted curve in the direction sought with a large enough effect; inconclusive = small, poorly fitted or top-dose-only effect, or another doubt; inactive = no such curve, though single readings can be large; an effect the other way counts as inactive or inconclusive.

SMILES | KDM5B inh | SNCA expr inh | IP6K1 inhibitor | SNCA viab count
CNC(=O)c1cc(C2CC2)nc2onc(C3CCCN(C(=O)C4CCCC4)C3)c12 (stereo not given) | · | · | -1 | ·
O=C1CC2(CCN(Cc3ccsc3)CC2)Oc2ccccc21 | 35µM* | 132%[87.6 µM] | 11 | 10%[87.6 µM]
CC(C)(Oc1nn(CC2CCOCC2)c2ccccc12)C(=O)NCc1ccncc1 | i | -2%[87.6 µM] | -6 | 0%[87.6 µM]
O=C(NCc1noc(-c2ccccc2)n1)c1cc2ccccc2o1 | i | · | · | ·
COc1ccccc1-c1ccnc(-c2nnc(C)n2C2CCCCC2)c1 | ? | -34%[87.6 µM] | -5 | -8%[87.6 µM]
c1coc(-c2ccnc(N[C@H]3CO[C@H]4[C@@H]3OC[C@@H]4NCC3CCCCC3)n2)c1 | 32µM* | 3%[87.6 µM] | 0 | -8%[87.6 µM]
COC(=O)CNC(=O)c1nc(-c2ccccc2OC)c2cnccn12 | 100µM* | 143% | -16 | 7%
O=C(c1ccc(-c2cccs2)cc1)N1CCC(C(=O)N2CCCC2)CC1 | · | · | -19 | ·
COc1ccccc1Nc1nc(-c2ccc(CC(=O)N3CCOCC3)s2)cs1 | i | · | · | ·
COc1ccc(C2Cn3nnc(-c4noc(-c5cc(F)ccc5F)n4)c3CO2)cc1 (stereo not given) | 18µM* | 34% | 11 | ?
Cc1cccc(-c2nc3cnccn3c2NCCC(=O)NCc2ccc3c(c2)OCO3)c1 | 28µM* | 4% | 7 | ?
CN(C)C[C@@H]1CN(c2ncccn2)C[C@H]1NC(=O)c1nn(C)c2ccccc12 | 32µM* | 4% | 6 | -2%
COc1ccc([C@H]2C[C@@H](O)[C@@H](O)[C@@H]2NCc2cn(C)c3ccccc23)cc1 | ? | -15%[87.6 µM] | 7 | ?
Cc1ccc(C(=O)NCCc2cccnc2)cc1 | i | · | · | ·
CC1CCN(c2oc(-c3cccs3)nc2S(=O)(=O)c2ccccc2)CC1 | ? | -2% | -23 | -14%
O=C(Cc1ccc(F)cc1)NCc1nnc2cc(-c3nc(C4CC4)no3)ccn12 | 28µM* | 7% | 4 | -2%
CN(C)c1ccc(-c2ccnc(N[C@H]3CO[C@H]4[C@@H]3OC[C@H]4OC(=O)NCc3ccccc3)n2)cc1 | 28µM* | -22% | 3 | -6%
N#Cc1ccc(CN2CCCCCCNC(=O)[C@@H]3C[C@@H](C(=O)N4CCc5ccccc5C4)C[C@@H]32)cc1 | 25µM* | -17% | 8 | -23%
CC(Nc1ncccc1[N+](=O)[O-])c1cccc(Cl)c1 (stereo not given) | i | · | · | ·
CCCc1noc(-c2ccn3c(CNC(=O)CCC4CCCC4)nnc3c2)n1 | 3.5µM* | -2% | 16 | 0%
COc1cccc(-c2ccc(CN3CCCC(N[S+](=O)([O-])c4cccc(C(F)(F)F)c4)C3)cc2)c1 (stereo not given) | · | · | 0 | ·
O=C(NC1CC1)C1CCCCN1Cc1ccc(-c2cccs2)cc1 (stereo not given) | · | -9% | 3 | 8%[12.5 µM]
CCN(CC)S(=O)(=O)c1ccc(-c2nc(C)ccc2OC)cc1 | ? | 10% | 5 | 3%
CCc1noc(-c2cccn3c(CNC(=O)Cc4cccc(OC)c4)nnc23)n1 | ? | 14% | -1 | -10%
COc1ccc(-c2cc3c(=O)n(CCNC(=O)c4ccc(C#N)cc4)ccn3n2)cc1 | ? | -1% | -11 | -4%
SMILES | KDM5B inh | SNCA expr inh | IP6K1 inhibitor | SNCA viab count
CCCNC(=O)Nc1ccc2nc(N3CCOCC3)cc(C)c2c1 | i | · | · | ·
Cc1ccc(-c2ccc3nnc(CNC(=O)c4ccc(F)cc4)n3n2)cc1 | 25µM* | 1% | 5 | -1%
COc1cc(F)ccc1-c1ccnc2nc(C3CCCO3)nn12 (stereo not given) | 28µM* | 8% | -8 | 6%
CCCNC(=O)CCCN1C(=O)CCn2nc(-c3cccn3C)cc21 | i | -5% | 1 | 14%
Cc1cc(C)cc(-c2ccc(CN3CCCC(NC(=O)N(C)C)C3)cc2)c1 (stereo not given) | · | 3% | -9 | -6%
COC(=O)N(Cc1cccc(N2CCN([S+](=O)([O-])c3c(Cl)cccc3Cl)CC2)c1F)C(C)C | · | · | 4 | ·
Cn1cc(CN2Cc3c(cc(N4CCOCC4)nc3-c3cccnc3)C2=O)cn1 | 35µM* | 7%[87.6 µM] | 16 | 4%[87.6 µM]
CC(C)NC(=S)N/N=C/C1CC=CCC1 (stereo not given) | i | · | · | ·
O=C(NCCNCc1c[nH]c2ccccc12)c1ccc(F)cc1 | i | · | · | ·
CC(C)NC(=O)c1nc(-c2ccsc2)c2cnccn12 | 40µM* | -24%[87.6 µM] | 2 | -14%[87.6 µM]
